Out of some 50,000 compounds screened, about 800 (1.6%) showed an effect of 50% or more. The entries come from a sample that favours strong results as a whole.
What follows are molecules tested against Bcl-2-like protein 10 (Homo sapiens) (UniProt Q9HD36) (assay: TR3 peptide-Bcl-B binding displacers, biochemical primary FP assay, phenotype converters (AID 1240;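 note: 0% = Bcl-B with tracer peptide and DMSO and 100% = tracer peptide lacking Bcl-B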)). Settings: GST-Bcl-B / FITC-TR3 peptide fluorescence polarization; stronger effect = higher value; compound at 3.75 mg/L.
Sequence of Bcl-2-like protein 10 (Homo sapiens) (Q9HD36 whole entry, looked up): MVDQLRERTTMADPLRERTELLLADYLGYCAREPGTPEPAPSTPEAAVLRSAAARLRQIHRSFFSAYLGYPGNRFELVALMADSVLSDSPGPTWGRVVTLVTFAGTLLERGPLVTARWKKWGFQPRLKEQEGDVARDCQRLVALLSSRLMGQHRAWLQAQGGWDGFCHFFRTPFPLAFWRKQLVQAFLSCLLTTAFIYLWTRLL

Row | SMILES | displacement [%]
1 | COc1ccccc1N1C(=O)NC(=O)/C(=C/c2c(OC)ccc3ccccc23)C1=O | 1.1
2 | Cc1ccc(S(=O)(=O)Oc2ccc(/C=C3/SC(=S)N(C)C3=O)cc2)cc1 | -3.3
3 | C=CCn1c(Cc2ccccc2)n[nH]c1=S | -5.1
4 | Cc1ccc(CNS(=O)(=O)c2ccccc2[N+](=O)[O-])cc1 | 5.2
5 | CCOc1ccc(C2=C/C(=C/c3ccc(OC)cc3)C(=O)O2)cc1 | -0.6
6 | Cc1ccc(-c2ccc(OCC(=O)Nc3ccccc3C(N)=O)cc2)cc1 | 4.4
7 | NC1=NC(=O)/C(=C\C=C\c2ccccc2)S1 | 154
8 | O=C(/C=C/c1ccc(-c2cccc(Br)c2)o1)c1ccco1 | 11.8
9 | CN(C)CCCNC(=O)/C=C/c1ccc(C(C)(C)C)cc1 | 6.4
10 | CCn1cc(/C=C2\C(=O)NC(=O)N(c3ccc(Cl)cc3)C2=O)c2ccccc21 | -18.6
11 | CN1C(=O)C(=Cc2cn(CC(=O)Nc3ccccc3)c3ccccc23)C(=O)N(C)C1=O | -6.8
12 | COc1ccc(-c2nc(NC(=O)c3ccccc3F)sc2-c2ccc([N+](=O)[O-])cc2)cc1 | 13.6
13 | Oc1ccccc1C=Nc1ccc2c(c1)ncn2-c1ccccc1 | 15.5
14 | CCOCCOC(=O)c1ccc(NC(=O)COc2ccc(C)cc2C)cc1 | -9
15 | CC(C)(C)CC(C)(C)NC(=O)c1ccc2nccnc2c1 | 14.3
16 | COc1cccc(OCCCCS)c1 | 10
17 | CCOC(=O)C1=C(C)N=c2s/c(=C\c3ccccc3OC)c(=O)n2C1c1ccc(C)cc1 (stereo not given) | -2.8
18 | C=CCOc1ccccc1/C=C1\N=C(c2ccc(C)cc2)OC1=O | -2.1
19 | CN(C)c1cccc2c(C(NS(=O)(=O)c3ccccc3)C(Cl)(Cl)Cl)ccc(N(C)C)c12 (stereo not given) | 144
20 | Cc1ccc(S(=O)(=O)N2CCCCCC2)cc1 | -12.9
21 | O=c1[nH]c(=S)[nH]c(O)c1C=Nc1cc(Cl)ccc1O | 3.2
22 | CCOc1ccccc1C=Nc1ccccc1C(=O)Nc1ccccc1 | -7.9
23 | CCOC(=O)C1=C(C)N=c2s/c(=C\c3ccc(NC(C)=O)cc3)c(=O)n2C1c1ccccc1 (stereo not given) | -24.8
24 | CCOc1cc(/C=C2/SC(=S)N(CC)C2=O)cc(Br)c1OCCOc1cccc(OC)c1 | 92.3
25 | CC(c1ccccc1)N1C(=O)C(=Cc2c(NCC3CCCO3)nc3ccccn3c2=O)SC1=S (stereo not given) | -14.7
26 | CN1C(=O)C(=Cc2ccc(-c3ccc(Cl)c(C(=O)O)c3)o2)C(=O)N(C)C1=O | 14.5
27 | CCN(CC)CCNc1nc2nonc2nc1NCCN(CC)CC | -0.5

Row | SMILES | displacement [%]
28 | O=C(NCCC(c1ccccc1)c1ccccc1)C(F)(F)F | -1.5
29 | O=C(Nc1ccc2nc3c4ccccc4c4ccccc4c3nc2c1)N1CCOCC1 | 77.1
30 | CCOc1ccc(C(=O)Nc2cccc3nsnc23)cc1[N+](=O)[O-] | 10.7
31 | O=C(CCCN1C(=O)/C(=C\c2ccc(F)cc2)SC1=S)Nc1cc([N+](=O)[O-])ccc1O | 114
32 | Cc1ccc2c(c1)NC(c1ccc(Cl)cc1Cl)C1=C(CC(C)(C)CC1=O)N2 (stereo not given) | 13.5
33 | O=C(CCN1C(=O)c2ccccc2C1=O)Nc1ccccc1C(=O)N1CCOCC1 | 10
34 | Cc1ccc(C(=O)NNC(=O)c2ccc3ccccc3c2O)cc1 | 20.5
35 | CCOc1cccc(NC(=O)/C(C#N)=C/c2cn(CC(=O)Nc3ccccc3)c3ccccc23)c1 | 104
36 | O=C1C(=O)N(c2nncs2)C(c2ccc(Cl)cc2)/C1=C(\O)c1ccc(F)cc1 (stereo not given) | 20.8
37 | Cc1c(Cl)cccc1-c1ccc(/C=N/N=C2\NC(=O)CS2)o1 | 133
38 | N/C(=N\OC(=O)c1ccc(Br)cc1)c1ccc(Cl)cc1 | 2.2
39 | Cc1c(NC(=O)CCCN2C(=O)/C(=C/c3ccccc3)SC2=S)c(=O)n(-c2ccccc2)n1C | 1.5
40 | O=C1OC(c2ccc(NC(=O)C(F)(F)F)cc2)(c2ccc(NC(=O)C(F)(F)F)cc2)c2ccccc21 | 4.8
41 | COc1ccc(C2/C(=C(\O)c3ccc(F)cc3)C(=O)C(=O)N2c2nncs2)cc1 (stereo not given) | 11
42 | O=C(CSc1nnc(-c2ccco2)n1-c1ccccc1)CSc1nnc(-c2ccco2)n1-c1ccccc1 | 15.9
43 | O=c1c2c3c(sc2[nH]c(=S)n1-c1ccccc1)-c1ccccc1CC3 | 102
44 | COc1ccc(/C=C2\SC(=S)N(Cc3ccco3)C2=O)cc1OC | 21.8
45 | CC(=O)Nc1ccc(S(=O)(=O)Nc2ccccc2Br)cc1 | -2.9
46 | O=C1NC(=Nc2ccc(F)cc2)S/C1=C/c1ccc(Br)cc1 | 8
47 | COc1ccc(/C=C2/SC(=O)N(CC(=O)Nc3ccc(F)c(Cl)c3)C2=O)cc1OC | 12.3
48 | COC(=O)c1ccc(/C=N/NC(=O)CCc2c(C)n[nH]c2C)cc1 | 4.2
49 | Cc1ccc(-c2nc(N/N=C/c3ccccc3)c3ccccc3n2)cc1 | 6.7
50 | CC1=Nc2ccccc2/C1=C\c1sc(=S)n(-c2cccc(F)c2)c1O | -1.7
51 | CC(=O)n1cc(/C=C2\Sc3ccccc3C2=O)c(-c2ccccc2)n1 | 145
52 | COc1ccc(-c2cc(C(F)(F)F)n3nc(C(=O)NCCN4CCOCC4)c(Cl)c3n2)cc1 | -10.2
53 | Cc1ccc([N+](=O)[O-])cc1NC(=O)CCCOc1ccccc1 | 8.1
54 | CC(C)CN1C(=O)c2ccc(C(=O)Nc3c[nH]c(=O)[nH]c3=O)cc2C1=O | 7.8

Row | SMILES | displacement [%]
55 | COC(=O)c1cc(NC(=O)COc2ccccc2[N+](=O)[O-])cc(C(=O)OC)c1 | 13
56 | CCOc1ccc(C2C(C(=O)/C=C/c3ccccc3)=C(O)C(=O)N2CCCCCC(=O)O)cc1 (stereo not given) | -1
57 | Cc1ccc(C(=O)/C=C/Nc2ccc(Cl)c(Cl)c2)cc1 | 126
58 | CCN1C(=O)/C(=C\c2cn(Cc3ccccc3)c3ccccc23)SC1=S | 3.3
59 | COc1ccc(C(=O)/C=C/c2ccc(-c3ccc([N+](=O)[O-])cc3)o2)cc1 | 133
60 | Cc1cc(/C=C2/SC(=O)NC2=O)c(-c2ccccc2)n1-c1ccccc1 | -9.6
61 | O=[N+]([O-])c1ccc(C[n+]2cc(-c3ccc(Cl)c(Cl)c3)n3c2CCC3)cc1 | 9.6
62 | O=C(COc1ccc(Cl)cc1)Nc1ccc2oc(-c3ccccc3)nc2c1 | -6.4
63 | O=C1C(NC2CCCCC2)=C(N2CCCCC2)C(=O)c2ccccc21 | 7.4
64 | CC(C)(CN1CCOCC1)NS(=O)(=O)c1ccc(Cl)cc1 | 7.4
65 | COc1ccc(N2C(=O)C3C4C=CC(C4=C(C)C)C3C2=O)cc1 (stereo not given) | 120
66 | O=C(COc1ccc2ccccc2c1)Nc1cc([N+](=O)[O-])ccc1F | 29.5
67 | O=C1NC(=S)N(c2ccccc2)C(=O)/C1=C/c1ccc(-c2ccc([N+](=O)[O-])cc2)o1 | -1.5
68 | O=c1oc2cc(O)c([N+](=O)[O-])cc2cc1-c1csc(-c2cc3ccccc3oc2=O)n1 | -10
69 | CNC(=O)c1c(-c2ccccc2)oc2ccc(O)cc12 | 10.3
70 | O=C(O)c1cccc2c1NC(c1ccccc1Br)C1CC=CC21 (stereo not given) | 132
71 | O=C(NC1CCCCCC1)c1cccc(Cl)c1 | 4.5
72 | COc1cc(/C=C2/SC(NC(C)=O)=NC2=O)cc(OC)c1OC | 31.2
73 | COc1ccc(OC)c(/C=C2/SC(NC(C)=O)=NC2=O)c1 | 156
74 | COc1ccc(C)cc1NC(=O)COc1ccc(Cl)cc1C | -5.2
75 | O=C(COc1ccc2ccc(=O)oc2c1)OCc1ccccc1 | 10.9
76 | O=C(Nc1ccc(Cl)c(Cl)c1)c1cc([N+](=O)[O-])ccc1N1CCCCC1 | 14
77 | CC1CN(C(=O)c2cccs2)CC(C)O1 (stereo not given) | 3.3
78 | CCc1ccccc1NC(=O)/C(C#N)=C\c1ccc(Sc2ccccc2)o1 | -12.2
79 | CCOc1ccc(NC2=C(Cl)C(=O)N(c3cccc(Cl)c3Cl)C2=O)cc1 | 16.3
80 | COc1ccc(-c2csc(/C(C#N)=C\c3ccc(C)s3)n2)cc1 | 115
81 | COc1cc(/C=C2\C(=O)NN(c3ccccc3)C2=O)cc(OC)c1OC | -6.6

Row | SMILES | displacement [%]
82 | CCN(CC)c1ccc(NC(=O)c2ccc(Br)cc2)cc1 | 9.2
83 | COC(=O)c1cc(N=NC2=C(O)CC(C)(C)CC2=O)cc(C(=O)OC)c1 | -7.3
84 | Cc1ccc2c(c1)C1C=CCC1C(c1ccc([N+](=O)[O-])cc1)N2 (stereo not given) | 12.2
85 | O=C(N/N=C/c1cccnc1)/C(=C\c1cccs1)NC(=O)c1ccccc1 | -9.3
86 | O=C(Cn1cc(/C=C2/C(=O)NC(=O)N(c3cccc(F)c3)C2=O)c2ccccc21)Nc1ccccc1 | 116
87 | O=C(O)CCCN1C(=O)C(=O)/C(=C(\O)c2ccc(Cl)cc2)C1c1ccc(F)cc1 (stereo not given) | -0.6
88 | O=C(NC(=S)Nc1ccc(Cl)c(-c2nc3ccccc3s2)c1)c1ccco1 | 5.8
89 | Cc1ccc(-c2ccccc2)n1-c1ccccc1C(=O)O | 86.8
90 | COc1ccc(C=C2C(=O)N(c3ccc(C)cc3)C(=S)N(c3ccc(C)cc3)C2=O)cc1C(=O)O | 15
91 | Cc1nc([N+](=O)[O-])cn1-c1cccc(O)c1 | 3
92 | Cc1cc(C)c2oc(-c3ccc(C)c(NC(=O)c4ccc(Br)o4)c3)nc2c1 | -3.8
93 | Cc1c(C(=O)O)cccc1-n1c(C)ccc1C | 85.4
94 | CCOC(=O)c1c(-c2ccc(OC)cc2)csc1NC(=O)c1cccc([N+](=O)[O-])c1 | 12.6
95 | COc1ccc2ccccc2c1C=Nc1ccc(C)c(I)c1 | -9.7
96 | CC(C)c1nnc(NC(=O)Nc2ccc(Cl)cc2)s1 | 2.3
97 | Cc1cc(/C=C2\C(=O)NC(=O)N(c3cccc(F)c3)C2=O)c(C)n1C | 18.4
98 | Cc1ccc(-c2nc3ccccc3o2)cc1NC(=O)/C=C/c1cccc([N+](=O)[O-])c1 | 74.2
99 | N/C(=N\c1nc2ccccc2o1)NC(=O)c1ccccc1 | -10.3
100 | COC(C(=O)NNC(=O)c1cccc(Cl)c1)c1ccccc1 (stereo not given) | -5.9
101 | COc1cc2ccccc2cc1C(=O)Nc1cccc(-c2nc3cc(C)cc(C)c3o2)c1C | 26.5
102 | COc1cc2nc(-c3ccc([N+](=O)[O-])cc3)oc(=O)c2cc1OC | 78
103 | CC1=C(C(=O)OC(C)C)C(c2ccc(F)cc2)C(C(=O)OC(C)C)=C(C)N1 | 54.7
104 | COc1ccc(OC)c(/C=C2N=C(/C=C/c3ccccc3)OC/2=O)c1 | 9.6
105 | O=C(Nc1ccc(S(=O)(=O)N2CCc3ccccc32)cc1)c1ccc(Cl)cc1 | 0.8

Source: PubChem BioAssay AID1240 (Sanford-Burnham Center for Chemical Genomics, 2008)
